The results in this text go back to the supplement of paper PMC12067926.

A number with no mark means an inactive call.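 How the source made its calls: active = growth AUC significantly below the DMSO wells by Dunnett test; inactive = the rest.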

One test deals with Pseudomonas 3 (Pseudomonas mandelii). Kind of test: relative growth (AUC of 72 h growth curve relative to DMSO control, dAUC) (ratio); higher = more growth (less inhibition), active = hit call of the paper. To be noted: 20 µM. The gist of the method: (§1)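 Relative growth (dAUC) is the spline-integrated area under the growth curve divided by the mean of the DMSO-only control wells. Cultures were isolates from Icelandic stream sediments and Silwood Park soil, plus whole sediment communities, grown to carrying capacity in Luria–Bertani medium and diluted 1:100 into 96-well plates containing each chemical at 20 µM (1% DMSO). A600 was read hourly for 72 h on a plate reader, with brief shaking before each read, and values were averaged over three biological replicates.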
`COC(=O)N(C(=O)N1CO[C@@]2(C(=O)OC)Cc3cc(Cl)ccc3C2=N1)c1ccc(OC(F)(F)F)cc1`: the relative growth is 1.04.
Same read-out and setting: the value for `N#Cc1c[nH]cc1-c1cccc2c1OC(F)(F)O2` was 1.03; that for `CC(C)N(C(=O)COc1nnc(C(F)(F)F)s1)c1ccc(F)cc1` was 1.07.
Turning to `CC1(C)C(C=C(Cl)Cl)C1C(=O)OC(C#N)c1ccc(F)c(Oc2ccccc2)c1` (configuration not stated), the relative growth was 1.02.
Turning to `Cc1c(COC(=O)[C@@H]2[C@H](/C=C(\Cl)C(F)(F)F)C2(C)C)cccc1-c1ccccc1` (racemic), the relative growth is 0.977.
On to `COc1cc(C)c(C(=O)c2c(OC)ccc(Br)c2C)c(OC)c1OC`, for which the relative growth is 1.
Still for that read-out and setting: the value for `CC(C)(C)C(O)(CCc1ccc(Cl)cc1)Cn1cncn1` (configuration not stated) was 1.03; that for `CCCC(Cn1cncn1)c1ccc(Cl)cc1Cl` (configuration not stated) was 1.02; that for `C[C@@H]1[C@@H](c2ccc(Cl)cc2)SC(=O)N1C(=O)NC1CCCCC1` was 1.02.
Same read-out and setting: the value for `O=C1C2(Cl)C3(Cl)C4(Cl)C(Cl)(Cl)C5(Cl)C3(Cl)C1(Cl)C5(Cl)C24Cl` (configuration not stated) was 0.955; that for `OC(Cc1ccccc1Cl)(Cn1nc[nH]c1=S)C1(Cl)CC1` (configuration not stated) was 1.01.
Same read-out and setting: next, `CC1(C)[C@H](C(=O)O[C@H](C#N)c2cccc(Oc3ccccc3)c2)[C@@H]1C=C(Br)Br`: 1.03; `N#Cc1c(Cl)c(Cl)c(Cl)c(C#N)c1Cl`: 0.967.
On to `CCOc1ccc(C(C)(C)COCc2cccc(Oc3ccccc3)c2)cc1`, for which the relative growth is 1.02.
The same measure, in the same setting: next, `Cc1cc(C(F)(C(F)(F)F)C(F)(F)F)ccc1NC(=O)c1cccc(I)c1C(=O)NC(C)(C)CS(C)(=O)=O`: 0.883; `N#Cc1nn(-c2c(Cl)cc(C(F)(F)F)cc2Cl)c(N)c1[S+]([O-])C(F)(F)F` (configuration not stated): 0.94; `CNC(=O)Oc1cccc2ccccc12`: 0.996.
Same read-out and setting: the value for `CO/N=C(/C(=O)OC)c1ccccc1CO/N=C(\C)c1cccc(C(F)(F)F)c1` was 1.04; that for `CC1(C)CON(Cc2ccccc2Cl)C1=O` was 1.06.
Same read-out and setting: the value for `CCCN(CCC)C(=O)SCc1ccccc1` was 1.09; that for `CC[C@H](C)[C@H]1O[C@]2(C=C[C@@H]1C)C[C@@H]1C[C@@H](C/C=C(\C)[C@@H](O[C@H]3C[C@H](OC)[C@@H](O[C@H]4C[C@H](OC)[C@@H](O)[C@H](C)O4)[C@H](C)O3)[C@@H](C)/C=C/C=C3\CO[C@@H]4[C@H](O)C(C)=C[C@@H](C(=O)O1)[C@]34O)O2.CO[C@H]1C[C@H](O[C@H]2[C@H](C)O[C@@H](O[C@@H]3/C(C)=C/C[C@@H]4C[C@@H](C[C@]5(C=C[C@H](C)[C@@H](C(C)C)O5)O4)OC(=O)[C@@H]4C=C(C)[C@@H](O)[C@H]5OC/C(=C\C=C\[C@@H]3C)[C@]54O)C[C@@H]2OC)O[C@@H](C)[C@@H]1O` was 1.03; that for `Nc1c(Cl)c(F)nc(OCC(=O)O)c1Cl` was 0.978.
Turning to `O=C1C=C(N(Cc2ccc(Cl)nc2)CC(F)F)CO1`, the relative growth is 1.06.
The same measure, in the same setting: the value for `CC1(C)C(C(=O)OC(C#N)c2cccc(Oc3ccccc3)c2)C1(C)C` (configuration not stated) was 1.04; that for `COP(=O)(OC)OC=C(Cl)Cl` was 1.04.

The next test relates to Pseudomonas 4 (Pseudomonas peli). The test is described as above. To be noted: 20 µM. The gist of the method:
as §1
As for `CCOc1cc(Oc2ccc(C(F)(F)F)cc2Cl)ccc1[N+](=O)[O-]`, the relative growth was 0.939.
The same measure, in the same setting: next, `O=C(NC(=O)c1c(F)cccc1F)Nc1ccc(OC(F)(F)C(F)OC(F)(F)F)c(Cl)c1` (configuration not stated): 0.961; `Cc1cc(C)nc(Nc2ccccc2)n1`: 0.947.
On the same count and under the same terms, the value for `CC(C)NC(=O)N1CC(=O)N(c2cc(Cl)cc(Cl)c2)C1=O` was 0.923; that for `Cc1nnc(-c2ccccc2)c(=O)n1N` was 0.954; that for `CSc1nc(NC(C)C)nc(NC(C)C)n1` was 0.949.
The same measure, in the same setting: the value for `C/C(=N\C#N)N(C)Cc1ccc(Cl)nc1` was 0.991.
As to `Cc1cccc2sc3nncn3c12`, the relative growth was 0.947.
On the same count and under the same terms, next, `Fc1ccc(Oc2ccnc3cc(Cl)cc(Cl)c23)cc1`: 1.07; `COP(N)(=O)SC` (configuration not stated): 0.995; `COc1cc(OC)nc(NC(=O)NS(=O)(=O)c2ncccc2C(=O)N(C)C)n1`: 0.993.
The same measure, in the same setting: next, `CC[C@H]1CCC[C@H](O[C@H]2CC[C@H](N(C)C)[C@@H](C)O2)[C@@H](C)C(=O)C2=C[C@@H]3[C@@H](C=C(C)[C@@H]4C[C@@H](O[C@@H]5O[C@@H](C)[C@H](OC)[C@@H](OC)[C@H]5OC)C[C@@H]34)[C@@H]2CC(=O)O1.CC[C@H]1CCC[C@H](O[C@H]2CC[C@H](N(C)C)[C@@H](C)O2)[C@@H](C)C(=O)C2=C[C@H]3[C@@H]4C[C@H](O[C@@H]5O[C@@H](C)[C@H](OC)[C@@H](OC)[C@H]5OC)C[C@H]4C=C[C@H]3C2CC(=O)O1`: 1.05; `COC(=O)N(C(=O)N1CO[C@@]2(C(=O)OC)Cc3cc(Cl)ccc3C2=N1)c1ccc(OC(F)(F)F)cc1`: 1.01.
Same read-out and setting: next, `N#Cc1c[nH]cc1-c1cccc2c1OC(F)(F)O2`: 0.945; `CC(C)N(C(=O)COc1nnc(C(F)(F)F)s1)c1ccc(F)cc1`: 0.983; `CC1(C)C(C=C(Cl)Cl)C1C(=O)OC(C#N)c1ccc(F)c(Oc2ccccc2)c1` (configuration not stated): 0.964.
Consider `Cc1c(COC(=O)[C@@H]2[C@H](/C=C(\Cl)C(F)(F)F)C2(C)C)cccc1-c1ccccc1` (racemic), for which the relative growth was 0.995.
`COc1cc(C)c(C(=O)c2c(OC)ccc(Br)c2C)c(OC)c1OC`: the relative growth is 1.02.
Same read-out and setting: the value for `CC(C)(C)C(O)(CCc1ccc(Cl)cc1)Cn1cncn1` (configuration not stated) was 0.94; that for `CCCC(Cn1cncn1)c1ccc(Cl)cc1Cl` (configuration not stated) was 1.07; that for `C[C@@H]1[C@@H](c2ccc(Cl)cc2)SC(=O)N1C(=O)NC1CCCCC1` was 1.
As for `O=C1C2(Cl)C3(Cl)C4(Cl)C(Cl)(Cl)C5(Cl)C3(Cl)C1(Cl)C5(Cl)C24Cl` (configuration not stated), the relative growth was 0.934.
Regarding `OC(Cc1ccccc1Cl)(Cn1nc[nH]c1=S)C1(Cl)CC1` (configuration not stated), the relative growth was 1.
On the same count and under the same terms, next, `CC1(C)[C@H](C(=O)O[C@H](C#N)c2cccc(Oc3ccccc3)c2)[C@@H]1C=C(Br)Br`: 1.01; `N#Cc1c(Cl)c(Cl)c(Cl)c(C#N)c1Cl`: 1; `CCOc1ccc(C(C)(C)COCc2cccc(Oc3ccccc3)c2)cc1`: 0.914.
Same read-out and setting: the value for `Cc1cc(C(F)(C(F)(F)F)C(F)(F)F)ccc1NC(=O)c1cccc(I)c1C(=O)NC(C)(C)CS(C)(=O)=O` was 1.13.
Still for that read-out and setting: the value for `N#Cc1nn(-c2c(Cl)cc(C(F)(F)F)cc2Cl)c(N)c1[S+]([O-])C(F)(F)F` (configuration not stated) was 0.987; that for `CNC(=O)Oc1cccc2ccccc12` was 1.01.
For the compound `CO/N=C(/C(=O)OC)c1ccccc1CO/N=C(\C)c1cccc(C(F)(F)F)c1`, the relative growth is 0.949.
Still for that read-out and setting: next, `CC1(C)CON(Cc2ccccc2Cl)C1=O`: 0.975; `CCCN(CCC)C(=O)SCc1ccccc1`: 0.979; `CC[C@H](C)[C@H]1O[C@]2(C=C[C@@H]1C)C[C@@H]1C[C@@H](C/C=C(\C)[C@@H](O[C@H]3C[C@H](OC)[C@@H](O[C@H]4C[C@H](OC)[C@@H](O)[C@H](C)O4)[C@H](C)O3)[C@@H](C)/C=C/C=C3\CO[C@@H]4[C@H](O)C(C)=C[C@@H](C(=O)O1)[C@]34O)O2.CO[C@H]1C[C@H](O[C@H]2[C@H](C)O[C@@H](O[C@@H]3/C(C)=C/C[C@@H]4C[C@@H](C[C@]5(C=C[C@H](C)[C@@H](C(C)C)O5)O4)OC(=O)[C@@H]4C=C(C)[C@@H](O)[C@H]5OC/C(=C\C=C\[C@@H]3C)[C@]54O)C[C@@H]2OC)O[C@@H](C)[C@@H]1O`: 1.02.
For `Nc1c(Cl)c(F)nc(OCC(=O)O)c1Cl`, the relative growth was 1.04.
Same read-out and setting: next, `O=C1C=C(N(Cc2ccc(Cl)nc2)CC(F)F)CO1`: 0.993; `CC1(C)C(C(=O)OC(C#N)c2cccc(Oc3ccccc3)c2)C1(C)C` (configuration not stated): 0.948.
For the compound `COP(=O)(OC)OC=C(Cl)Cl`, the relative growth was 0.963.
